Source: PubChem BioAssay (Tox21)
“And” between values parts separate entries of the source, which are not always exact repeats. Equal entries are not always repeated. Results filed as inconclusive are left out. A call without a number means that no potency is given here. Some compounds were tested as several samples or in several runs, with calls that do not always agree. The source made the active and inactive calls. Unless noted, calls come from the whole dose curve; as a rule, active = well fitted curve in the direction sought with a large enough effect in the repeat runs; inconclusive = weak or mixed curves; inactive = no such curve, though single readings can be large; an effect the other way counts as inactive or inconclusive.

Key:
[1] = qHTS assay to identify small molecule antagonists of the glucocorticoid receptor (GR) signaling pathway - cell viability counter screen (AID 720693); note: nearly all actives have a fitted effect of over 55% in size
[2] = qHTS assay for identifying genotoxic compounds that show differential cytotoxicity against isogenic chicken DT40 cell lines with known DNA damage response pathways - wild type cell line (AID 743012); note: nearly all actives have a fitted effect of over 60% in size; note: potency is the fitted concentration of half-maximal effect
Method in brief: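 Quantitative HTS on parental DT40 cells: 40 h compound treatment at 37 C/5% CO2, with viability then determined by CellTiter-Glo luminescence. Values serve as the DNA repair-proficient reference for differential cytotoxicity.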

[3] = qHTS assay for identifying genotoxic compounds that show differential cytotoxicity against isogenic chicken DT40 cell lines with known DNA damage response pathways - Rev3 mutant cell line (AID 743014); note: nearly all actives have a fitted effect of over 55% in size; note: potency is the fitted concentration of half-maximal effect
[4] = qHTS assay for identifying genotoxic compounds that show differential cytotoxicity against isogenic chicken DT40 cell lines with known DNA damage response pathways - Rad54/Ku70 mutant cell line (AID 743015); note: nearly all actives have a fitted effect of over 60% in size; note: potency is the fitted concentration of half-maximal effect
[5] = qHTS assay to identify small molecule antagonists of the androgen receptor (AR) signaling pathway - cell viability counter screen (AID 743033; note: nearly all actives have a fitted effect of over 45% in size)
[6] = target: Androgen receptor (Homo sapiens) (UniProt P10275); test: qHTS assay to identify small molecule antagonists of the androgen receptor (AR) signaling pathway (AID 743035; active = well fitted inhibition curve with a large enough effect in the signal ratio in the repeat runs, not every such curve was filed as active; the % refers to the signal ratio)
Method in brief: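 Cell line: GeneBLAzer AR-UAS-bla GripTite (HEK293). Stimulus: R1881 added after compound. Exposure: 16 h, 37C, 5% CO2. Readout: LiveBLAzer B/G FRET fluorescence after 2 h at room temperature.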

[7] = target: Androgen receptor (Homo sapiens) (UniProt P10275); test: qHTS assay to identify small molecule agonists of the androgen receptor (AR) signaling pathway (AID 743036; active = well fitted activation curve with a large enough effect in the signal ratio in the repeat runs, with a control signal flat, not every such curve was filed as active; the % refers to the signal ratio)
Method in brief: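 In this Tox21 qHTS, 2,000 HEK293 AR-bla cells per well were incubated with compounds for 16 h at 37C and 5% CO2. Fluorescence intensity was recorded 2 h after adding LiveBLAzer B/G FRET substrate at room temperature.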

[8] = target: Androgen receptor (Homo sapiens) (UniProt P10275); test: qHTS assay to identify small molecule agonists of the androgen receptor (AR) signaling pathway using the MDA cell line (AID 743040; note: nearly all actives have a fitted effect of over 20% in size)
Method in brief: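 Cells plated, 5 h at 37C/0% CO2; compound or DMSO pinned; 16 h at 37C; ONE-Glo added; luminescence measured after 30 min at room temperature. Reporter line: MDA-kb2 with MMTV-luciferase responsive to AR and GR.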

[9] = qHTS assay to identify small molecule antagonists of the androgen receptor (AR) signaling pathway using the MDA cell line - cell viability counter screen (AID 743041; note: nearly all actives have a fitted effect of over 45% in size)
Method in brief: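 Cells were plated at 3,000 per well and left 5 h. Compounds in DMSO were then pinned in, followed by R1881. After 16 h at 37C, CellTiter-Fluor fluorescence gave viability.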

[10] = target: Androgen receptor (Homo sapiens) (UniProt P10275); test: qHTS assay to identify small molecule antagonists of the androgen receptor (AR) signaling pathway using the MDA cell line (AID 743042; note: nearly all actives have a fitted effect of over 55% in size)
Method in brief: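 Antagonist mode: compounds plus R1881 agonist added to MDA-kb2 AR-luc cells, incubated 16 h at 37C. Luciferase reporter luminescence quantified, with multiplexed CellTiter-Fluor readout for cell viability.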

[11] = qHTS assay to identify small molecule antagonists of the thyroid receptor (TR) signaling pathway - cell viability counter screen (AID 743064); note: nearly all actives have a fitted effect of over 50% in size; note: potency is the fitted concentration of half-maximal effect
Method in brief: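 Counter screen for cytotoxicity: compound plus T3 (1 nM final) on GH3.TRE-Luc cells, 23.5 h at 37 °C, then fluorescence viability readout with CellTiter-Fluor.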

[12] = qHTS assay to identify small molecule antagonists of the thyroid receptor (TR) signaling pathway (AID 743065); note: nearly all actives have a fitted effect of over 55% in size; note: potency is the fitted concentration of half-maximal effect
Method in brief: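 Antagonism measured as loss of luciferase signal in GH3 cells stably carrying a TRE-luciferase reporter, co-treated with compound and T3 (1 nM final) for 23.5 h at 37 C. Viability was read in the same well by CellTiter-Fluor.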

[13] = test system: thyroid hormone receptor (rat, GH3 cells); test: qHTS assay to identify small molecule agonists of the thyroid receptor (TR) signaling pathway (AID 743066; calls by dose curve)
[14] = target: Estrogen receptor (Homo sapiens) (UniProt P03372); test: qHTS assay to identify small molecule antagonists of the estrogen receptor alpha (ER-alpha) signaling pathway (AID 743069; active = well fitted curve in the direction sought with a large enough effect in the signal ratio in the repeat runs, not every such curve was filed as active; the % refers to the signal ratio)
Method in brief: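 ER-alpha-UAS-bla GripTite HEK293 line; 2% charcoal-stripped FBS overnight; plated, 4 hr 37C/5% CO2; cpd in DMSO + 17beta-estradiol, 18 hr 37C; LiveBLAzer B/G FRET substrate 2 hr RT; fluorescence intensity.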

[15] = qHTS assay to identify small molecule antagonists of the estrogen receptor alpha (ER-alpha) signaling pathway - cell viability counter screen (AID 743074; calls by dose curve;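 note: HEK293 cells carrying ER-alpha-UAS-bla reporter stimulated with 17beta-estradiol; nearly all actives have a fitted effect of over 45% in size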)
[16] = target: Estrogen receptor (Homo sapiens) (UniProt P03372); test: qHTS assay to identify small molecule agonists of the estrogen receptor alpha (ER-alpha) signaling pathway (AID 743075; calls by dose curve;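 note: HEK293 GripTite cells with ER-alpha and UAS-driven beta-lactamase reporter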)
[17] = target: Estrogen receptor (Homo sapiens) (UniProt P03372); test: qHTS assay to identify small molecule agonists of the estrogen receptor alpha (ER-alpha) signaling pathway using the BG1 cell line (AID 743079); note: nearly all actives have a fitted effect of over 20% in size
[18] = qHTS assay to identify small molecule antagonists of the estrogen receptor alpha (ER-alpha) signaling pathway using the BG1 cell line (AID 743080; calls by dose curve;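 note: BG1 cells stimulated with 17beta-estradiol alongside compound; series mostly up to about 70 µM; nearly all actives have a fitted effect of over 25% in size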)
Method in brief: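 Luminescence from a 4×ERE-luciferase reporter in BG1-Luc-4E2 cells served as read-out. Cells, pre-cultured 5 days in stripped-serum phenol-red-free medium, were exposed to compound with 17beta-estradiol co-stimulation for 21.5 h at 37 C.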

[19] = qHTS assay to identify small molecule antagonists of the estrogen receptor alpha (ER-alpha) signaling pathway using the BG1 cell line - cell viability counter screen (AID 743081);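 note: compound given together with 17beta-estradiol as the ER stimulus; series mostly up to about 70 µM; nearly all actives have a fitted effect of over 45% in size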
[20] = target: Aromatase (Homo sapiens) (UniProt P11511); test: qHTS assay to identify aromatase inhibitors (AID 743083)
Sequence of Aromatase (Homo sapiens) (P11511 whole entry, looked up): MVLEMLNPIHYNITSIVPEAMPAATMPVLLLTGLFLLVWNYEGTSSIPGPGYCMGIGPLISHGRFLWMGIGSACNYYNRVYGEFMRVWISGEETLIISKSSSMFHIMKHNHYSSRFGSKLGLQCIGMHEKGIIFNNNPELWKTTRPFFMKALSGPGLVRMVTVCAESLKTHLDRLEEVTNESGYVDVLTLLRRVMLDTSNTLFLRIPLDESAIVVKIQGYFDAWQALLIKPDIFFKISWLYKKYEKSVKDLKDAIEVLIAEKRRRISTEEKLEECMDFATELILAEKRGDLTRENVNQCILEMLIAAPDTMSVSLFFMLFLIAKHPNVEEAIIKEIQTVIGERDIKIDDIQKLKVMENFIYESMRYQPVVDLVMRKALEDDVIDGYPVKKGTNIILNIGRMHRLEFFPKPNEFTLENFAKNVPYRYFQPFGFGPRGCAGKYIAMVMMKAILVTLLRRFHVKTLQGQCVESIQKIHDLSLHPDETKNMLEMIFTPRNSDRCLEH

Sequence of Estrogen receptor (Homo sapiens) (P03372 whole entry, looked up): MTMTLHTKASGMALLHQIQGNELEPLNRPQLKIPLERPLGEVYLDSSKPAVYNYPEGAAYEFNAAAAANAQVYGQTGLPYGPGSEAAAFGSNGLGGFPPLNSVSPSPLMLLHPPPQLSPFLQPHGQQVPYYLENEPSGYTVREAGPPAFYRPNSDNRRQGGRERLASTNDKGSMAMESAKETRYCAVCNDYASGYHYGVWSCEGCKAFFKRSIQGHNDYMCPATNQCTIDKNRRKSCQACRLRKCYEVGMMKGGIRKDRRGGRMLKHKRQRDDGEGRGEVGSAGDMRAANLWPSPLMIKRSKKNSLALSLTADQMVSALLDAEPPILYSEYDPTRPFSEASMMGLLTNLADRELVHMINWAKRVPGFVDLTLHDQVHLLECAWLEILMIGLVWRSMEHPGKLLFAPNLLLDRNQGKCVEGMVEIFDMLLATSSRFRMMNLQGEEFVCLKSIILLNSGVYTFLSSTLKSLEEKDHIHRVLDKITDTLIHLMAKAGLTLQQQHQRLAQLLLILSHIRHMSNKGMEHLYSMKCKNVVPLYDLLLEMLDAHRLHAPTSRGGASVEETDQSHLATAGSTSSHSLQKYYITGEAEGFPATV
Sequence of Androgen receptor (Homo sapiens) (P10275 whole entry, looked up): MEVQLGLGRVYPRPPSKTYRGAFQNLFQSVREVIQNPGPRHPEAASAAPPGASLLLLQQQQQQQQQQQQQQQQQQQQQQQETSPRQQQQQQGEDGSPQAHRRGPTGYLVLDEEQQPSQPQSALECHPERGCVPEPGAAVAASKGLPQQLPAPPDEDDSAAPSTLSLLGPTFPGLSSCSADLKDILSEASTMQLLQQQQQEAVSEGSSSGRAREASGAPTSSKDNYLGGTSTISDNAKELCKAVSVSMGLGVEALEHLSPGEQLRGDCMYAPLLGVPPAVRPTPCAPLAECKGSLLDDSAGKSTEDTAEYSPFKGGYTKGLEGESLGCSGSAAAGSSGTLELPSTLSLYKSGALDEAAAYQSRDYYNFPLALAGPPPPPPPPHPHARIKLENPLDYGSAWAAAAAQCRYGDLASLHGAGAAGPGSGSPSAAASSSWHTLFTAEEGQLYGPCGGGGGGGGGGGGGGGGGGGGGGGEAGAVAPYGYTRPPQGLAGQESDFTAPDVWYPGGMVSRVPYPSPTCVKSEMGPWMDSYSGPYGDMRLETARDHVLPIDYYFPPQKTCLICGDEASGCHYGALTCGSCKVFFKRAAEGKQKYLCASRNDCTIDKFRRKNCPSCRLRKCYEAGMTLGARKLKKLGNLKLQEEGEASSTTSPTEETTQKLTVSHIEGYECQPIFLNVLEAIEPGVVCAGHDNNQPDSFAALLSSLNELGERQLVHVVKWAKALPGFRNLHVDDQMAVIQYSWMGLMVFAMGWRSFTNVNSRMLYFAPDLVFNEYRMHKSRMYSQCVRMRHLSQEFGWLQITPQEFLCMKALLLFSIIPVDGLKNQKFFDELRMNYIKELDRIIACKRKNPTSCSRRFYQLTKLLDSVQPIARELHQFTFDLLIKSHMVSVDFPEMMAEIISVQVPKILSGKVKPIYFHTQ

## CC(=O)OC(C)OC(=O)C(C)c1ccc(-c2ccccc2)c(F)c1 (configuration not stated)
[1]
  outcome: inactive
[2]
  Potency: inactive
[3]
  Potency: inactive
[4]
  Potency: inactive
[5]
  Potency: inactive
[6]
  Potency: inactive
[7]
  outcome: inactive
[8]
  outcome: inactive
[9]
  Potency: inactive
[10]
  Potency: inactive
[11]
  Potency: inactive
[12]
  Potency: inactive
[13]
  outcome: inactive
[14]
  outcome: inactive
[15]
  outcome: inactive
[16]
  outcome: inactive
[17]
  Potency: inactive
[18]
  Potency: inactive
[19]
  outcome: inactive
[20]
  Potency: inactive

## O=C(OCc1ccccc1)C(=O)OCc1ccccc1
[1]
  outcome: inactive
[2]
  Potency: inactive
[3]
  Potency: inactive
[4]
  Potency: inactive
[5]
  Potency: inactive
[6]
  Potency: inactive
[7]
  outcome: inactive
[8]
  outcome: inactive
[9]
  Potency: inactive
[10]
  Potency: inactive
[11]
  Potency: inactive
[12]
  Potency: inactive
[13]
  outcome: inactive
[14]
  outcome: inactive
[15]
  outcome: inactive
[16]
  outcome: inactive
[17]
  Potency: inactive
[18]
  Potency: inactive
[19]
  outcome: inactive
[20]
  Potency: inactive

## O=C(CCN1CCN(CCO)CC1)N1c2ccccc2Sc2ccc(C(F)(F)F)cc21
[1]
  outcome: inactive
[2]
  Potency: 26.6 µM (active)
[3]
  Potency: 29.8 µM (active)
[4]
  Potency: 29.8 µM (active)
[5]
  Potency: inactive
[6]
  Potency: inactive
[7]
  outcome: inactive
[8]
  outcome: inactive
[9]
  Potency: inactive
[10]
  Potency: inactive
[11]
  Potency: 13.3 µM (active)
[12]
  Potency: 21.1 µM (active)
[13]
  outcome: inactive
[14]
  outcome: inactive
[16]
  outcome: inactive
[17]
  Potency: inactive
[18]
  Potency: inactive
[20]
  Potency: inactive

## CCCCCCCCCC(C)=O
[1]
  outcome: inactive
[2]
  Potency: inactive
[3]
  Potency: inactive
[4]
  Potency: inactive
[5]
  Potency: inactive
[6]
  Potency: inactive
[7]
  outcome: inactive
[8]
  outcome: inactive
[9]
  Potency: inactive
[10]
  Potency: inactive
[11]
  Potency: inactive
[12]
  Potency: inactive
[13]
  outcome: inactive
[14]
  outcome: inactive
[15]
  outcome: inactive
[16]
  outcome: inactive
[17]
  Potency: inactive
[18]
  Potency: inactive
[19]
  outcome: inactive
[20]
  Potency: inactive

## CC(C)=O
[1]
  outcome: inactive
[2]
  Potency: inactive
[3]
  Potency: inactive
[4]
  Potency: inactive
[5]
  Potency: inactive
[6]
  Potency: inactive
[7]
  outcome: inactive
[8]
  outcome: inactive
[9]
  Potency: inactive
[10]
  Potency: inactive
[11]
  Potency: inactive
[12]
  Potency: inactive
[13]
  outcome: inactive
[14]
  outcome: inactive
[15]
  outcome: inactive
[16]
  outcome: inactive
[17]
  Potency: inactive
[18]
  Potency: inactive
[19]
  outcome: inactive
[20]
  Potency: inactive

## C=C(C)C1CCC(C)(O)CC1 (configuration not stated)
[1]
  outcome: inactive
[2]
  Potency: inactive
[3]
  Potency: inactive
[4]
  Potency: inactive
[5]
  Potency: inactive
[6]
  Potency: inactive
[7]
  outcome: inactive
[8]
  outcome: inactive
[9]
  Potency: inactive
[10]
  Potency: inactive
[11]
  Potency: inactive
[12]
  Potency: inactive
[13]
  outcome: inactive
[14]
  outcome: inactive
[15]
  outcome: inactive
[16]
  outcome: inactive
[17]
  Potency: inactive
[18]
  Potency: inactive
[19]
  outcome: inactive
[20]
  Potency: inactive

## COc1nccnc1NS(=O)(=O)c1ccc(N)cc1
[1]
  outcome: inactive
[2]
  Potency: inactive
[3]
  Potency: inactive
[4]
  Potency: inactive
[5]
  Potency: inactive
[7]
  outcome: inactive
[8]
  outcome: inactive
[9]
  Potency: inactive
[10]
  Potency: inactive
[11]
  Potency: inactive
[12]
  Potency: inactive
[13]
  outcome: inactive
[19]
  outcome: inactive
[20]
  Potency: inactive

## COc1ccc(OC)c(Cl)c1
[1]
  outcome: inactive
[2]
  Potency: inactive
[3]
  Potency: inactive
[4]
  Potency: inactive
[5]
  Potency: inactive
[7]
  outcome: inactive
[8]
  outcome: inactive
[9]
  Potency: inactive
[10]
  Potency: inactive
[11]
  Potency: inactive
[12]
  Potency: inactive
[13]
  outcome: inactive
[15]
  outcome: inactive
[19]
  outcome: inactive
[20]
  Potency: inactive

## Oc1cn2c(n1)Nc1ccc(Cl)c(Cl)c1C2
[1]
  outcome: inactive
[2]
  Potency: inactive
[3]
  Potency: inactive
[4]
  Potency: inactive
[5]
  Potency: inactive
[6]
  Potency: inactive
[7]
  outcome: inactive
[8]
  outcome: inactive
[9]
  Potency: inactive
[10]
  Potency: inactive
[11]
  Potency: inactive
[12]
  Potency: inactive
[13]
  outcome: inactive
[14]
  outcome: inactive
[15]
  outcome: inactive
[16]
  outcome: inactive
[17]
  Potency: inactive
[18]
  Potency: inactive
[19]
  outcome: inactive
[20]
  Potency: inactive

## CCOC(=O)c1ncn2c1CN(C)C(=O)c1cc(F)ccc1-2
[1]
  outcome: inactive
[2]
  Potency: inactive
[3]
  Potency: inactive
[4]
  Potency: inactive
[5]
  Potency: inactive
[6]
  Potency: inactive
[7]
  outcome: inactive
[8]
  outcome: inactive
[9]
  Potency: inactive
[10]
  Potency: inactive
[11]
  Potency: inactive
[12]
  Potency: inactive
[13]
  outcome: inactive
[14]
  outcome: inactive
[15]
  outcome: inactive
[16]
  outcome: inactive
[17]
  Potency: inactive
[18]
  Potency: inactive
[19]
  outcome: inactive
[20]
  Potency: inactive

## Cc1cccc(C)c1NC(=O)c1ccccc1C(=O)O
[1]
  outcome: inactive
[2]
  Potency: inactive
[3]
  Potency: inactive
[4]
  Potency: inactive
[5]
  Potency: inactive
[6]
  Potency: inactive
[7]
  outcome: inactive
[8]
  outcome: inactive
[9]
  Potency: inactive
[10]
  Potency: inactive
[11]
  Potency: inactive
[12]
  Potency: inactive
[13]
  outcome: inactive
[14]
  outcome: inactive
[15]
  outcome: inactive
[16]
  outcome: inactive
[18]
  Potency: inactive
[19]
  outcome: inactive
[20]
  Potency: inactive

## O=C(NCCc1c[nH]c2ccccc12)c1cccnc1
[1]
  outcome: inactive
[2]
  Potency: inactive
[3]
  Potency: inactive
[4]
  Potency: inactive
[5]
  Potency: inactive
[7]
  outcome: inactive
[8]
  outcome: inactive
[9]
  Potency: inactive
[10]
  Potency: inactive
[11]
  Potency: inactive
[12]
  Potency: inactive
[13]
  outcome: inactive
[14]
  outcome: inactive
[15]
  outcome: inactive
[16]
  outcome: inactive
[17]
  Potency: inactive
[18]
  Potency: inactive
[19]
  outcome: inactive

## CC(C)NCC(O)COc1ccc(COCCOC(C)C)cc1 (configuration not stated)
[1]
  outcome: inactive
[2]
  Potency: inactive
[3]
  Potency: inactive
[4]
  Potency: inactive and 26.6 µM (active)
[5]
  Potency: inactive
[6]
  Potency: inactive
[7]
  outcome: inactive
[8]
  outcome: inactive
[9]
  Potency: inactive
[10]
  Potency: inactive
[11]
  Potency: inactive
[12]
  Potency: inactive
[13]
  outcome: inactive
[14]
  outcome: inactive
[15]
  outcome: inactive
[16]
  outcome: inactive
[17]
  Potency: inactive
[18]
  Potency: inactive
[19]
  outcome: inactive

## COc1ccc2c(c1)C(=O)N(CCc1ccc(S(=O)(=O)NC(=O)NC3CCCCC3)cc1)C(=O)C2(C)C
[1]
  outcome: inactive
[2]
  Potency: inactive
[3]
  Potency: inactive
[4]
  Potency: inactive
[5]
  Potency: inactive
[6]
  Potency: inactive
[7]
  outcome: inactive
[8]
  outcome: inactive
[9]
  Potency: inactive
[10]
  Potency: inactive
[11]
  Potency: inactive
[12]
  Potency: inactive
[13]
  outcome: inactive
[14]
  outcome: inactive
[15]
  outcome: inactive
[16]
  outcome: inactive
[17]
  Potency: inactive
[18]
  Potency: inactive
[20]
  Potency: inactive
